Out of some 48,000 compounds screened, about 13,000 (27%) showed an effect of 50% or more. This is one part of the list.
Tested on: Wolbachia pipientis
Experiment: Anti-Wolbachia Cell-Based Screen
Format: functional
Parameters: scale not given: in the data most compounds retested in dose-response had high values
Details: 5 µM

Compound | Percent Effect
COc1cc(C2(C(=O)NC3CCC4(CC3)OCCO4)CC2)ccc1C | 0.5256%
O=C(O)CN1CCC(c2ccccc2)CC1 | -2.297%
COc1ccccc1OCCCc1cc(C)nc(N)n1 | -105.6%
CN(Cc1cccc(OCCO)c1)Cc1cccc2ncccc12 | 95.97%
CS(=O)(=O)N1C[C@@H]2CC[C@H](C1)N(CCC(=O)NCc1ccco1)C2 | 6.139%
O=C(c1c[nH]c(=O)c(Cl)c1)N1C[C@@H]2CC[C@H](C1)N(Cc1ccccc1)C2 | -15.02%
CN1CCc2[nH]cnc2C12CCN(C(=O)c1noc3c1CCCC3)CC2 | 33.96%
Cc1nc(CN2CCc3ncnc(C4CC4)c3CC2)cs1.O=C(O)C(F)(F)F | -1.319%
O=C(c1cc(Cl)c2c(c1)OCCO2)N1CCCC(n2cncn2)C1 (stereo unspecified) | -4.605%
Clc1ccccc1C1CN(CCc2ccncc2)CCO1 (stereo unspecified) | 118%
CCNc1nc(C)c(C(=O)N2CCC(C(O)Cc3ccccc3)CC2)s1 (stereo unspecified) | 94.25%
Cc1cnn(C2CCCN(C(=O)CCNS(C)(=O)=O)C2)c1 (stereo unspecified) | 109.1%
O=C(C1CCSCC1)N1CC[C@H]2OCC[C@@]2(COCC2CC2)C1 | -16.75%
CC(=O)N1CCN(C(=O)CN2CCc3c(ncn3C3CC3)C2)CC1 | 17.74%
Cc1ccc(C(=O)N2C[C@H]3CC[C@@H]2CN(S(=O)(=O)N(C)C)C3)c(O)c1 | -19.11%
CC(C)N(Cc1ccc(C#N)cc1)Cc1nnsc1Cl | -0.2197%
Cc1cc2ccncc2n1CC1(O)CCN(C(=O)c2ccncc2)CC1 | 105.6%
CCc1oc(C(=O)NCCNS(C)(=O)=O)cc1CN1CCCC1 | 20.77%
COc1ccc2cc(C3CN(C(=O)N(C)C)CCO3)ccc2c1 (stereo unspecified) | 8.393%
CN(C)c1cccc(C2CCN(c3ncccn3)CC2)n1 | 105.5%
Cc1cccc(C)c1CCNC(=O)N1CCCC2(C1)OCCO2 | -0.05309%

Compound | Percent Effect
Cc1cc(NC(=O)CN(CC(C)O)c2ccccc2)on1 (stereo unspecified) | -1.303%
CC(C)N1CCC2(CC1)CN(C)C(=O)C[C@H]2C(F)(F)F | -3.989%
CC(NC(=O)NCc1ccccc1Cl)c1ccccn1 (stereo unspecified) | 111.7%
CN(Cc1nnc(-c2ccco2)o1)Cc1nc2c(s1)CCCC2 | -12.52%
Cc1ccc(CN2CCc3ncnc(C4CC4)c3CC2)s1.O=C(O)C(F)(F)F | -13.47%
O=C(CNc1cc2c(cc1Br)OCCO2)NC1CCS(=O)(=O)C1 (stereo unspecified) | -16.13%
CN(CCNC(=O)Nc1cnn(C)c1)Cc1ccc(F)cc1 | 113%
CN(Cc1ccccc1)CC1(O)CCCN(CCC2CCCCC2)C1=O (stereo unspecified) | -12.81%
O=c1c2cccc(Cl)c2ncn1C1CCNC1 (stereo unspecified) | 5.785%
CN(C)CCO[C@@H]1CC[C@H]2[C@H]1OCCN2C(=O)c1ccncc1 | 113.2%
CN1CCOC(CNCc2coc(-c3ccccc3)n2)C1 (stereo unspecified) | -3.46%
Cc1nnc(NCc2ccc(Cl)cc2)o1 | -6.045%
CC(C)C(=O)N1CCN(c2cc(N(C)C)cnn2)CC1 | 9.778%
CC(=O)Nc1nc(C2CCN(C(=O)C3CCC3)CC2)cs1 | 103.4%
COc1nc2c(cc1C(=O)N(C)Cc1noc3c1CCCC3)CCC2 | -4.32%
CCC(CNC1CCN(C(=O)N(C)C)CC1)Oc1ccccc1C (stereo unspecified) | 14.11%
Cc1n[nH]c(=O)c2c(NC(=O)CN3CCC(C)CC3)oc(C)c12 | 8.431%
CCC(C)n1cnc(S(=O)(=O)N(C)C)c1 (stereo unspecified) | -2.659%
Cc1noc(C)c1C(=O)N(C)Cc1nc(-c2ccccn2)no1 | -7.046%
CC(O)CC(C)(C)CNC(=O)Nc1cnn(-c2ccccc2F)c1 (stereo unspecified) | -9.575%
N#Cc1ccc(N2CCN(C(=O)c3cc(C4CC4)[nH]n3)CC2)c(F)c1 | -1.136%

Compound | Percent Effect
CCc1c(C)sc(NC(=O)CN2CCN(CC)CC2)c1C(=O)OC | -10.89%
CC(Cc1ccco1)NC(=O)C1=NN(c2ccccc2)C(=O)CC1 (stereo unspecified) | -5.577%
CC(=O)N1CCC2(CC1)c1ncc(-c3ccc(F)cc3)n1CCN2C | 95.01%
O=C(Nc1c(F)cccc1F)N1CC(c2nc(C3CC3)no2)C1 | 16.35%
COC(=O)CNC(=O)c1cccc(C(=O)N(C)c2ccccc2)c1 | -13.83%
O=C(Cn1nc(-c2ccc(F)cc2)oc1=O)Nc1ccccc1 | -16.04%
COCCN1CCC(c2nc3ccc(NC4CCC4)cn3n2)CC1.O=C(O)C(F)(F)F | 99.27%
Cc1cnccc1-c1cnn(CCNC(=O)c2ccncc2)c1C1CC1.Cl | 189.5%
COc1cccc(COCC(=O)N2CCC(CC(N)=O)CC2)c1 | -12.19%
CC(C)NS(=O)(=O)c1cc(C(=O)O)cc(-n2cc3c(n2)CCC3)c1 | -3.943%
CCN1CCCC12CCN(C(=O)c1nccn1C)CC2.O=C(O)C(F)(F)F | -7.491%
NS(=O)(=O)Cc1ccc(CNC(=O)NCC2CCOC2)cc1 (stereo unspecified) | -4.862%
Cn1c(=O)oc2cc(Nc3nccnc3C#N)ccc21 | -0.7115%
COc1cc(N2CCC3(CC2)CC(N2CCOCC2)C3)ncn1.O=C(O)C(F)(F)F | -37.73%
COc1ccc(-n2ncc(C(=O)NCC3COC(C)(C)O3)c2N)cc1 (stereo unspecified) | -3.479%
O=C(c1ccc2c(c1)OCO2)N1CCN(c2cnccn2)CC1 | -2.532%
CCN(C)S(=O)(=O)N1CCCC(c2nc(-c3ccccc3)c[nH]2)C1 (stereo unspecified) | -1.843%
COc1ccccc1[S+]([O-])CC(=O)NCc1cc(F)cc(F)c1 (stereo unspecified) | -8.178%
CNC(=O)C1(c2cnccn2)CCCN1C(=O)c1ccccc1 (stereo unspecified) | 95.42%
